Screens (PubChem BioAssay)
USP17 block – inhibitors of human USP17 deubiquitinase; actives 6.5% (n = 47,000); A8MUK1; AID 1645855; purified USP17, Ub-rhodamine cleavage fluorescence, 3 h; inhibition, % at 50 µM
USP30 inh – blocks human USP30 ubiquitin-rhodamine cleavage; Q70CQ3; purified USP30, Ub-rhodamine cleavage fluorescence; inhibition, % at 25 µM; actives 5.3% (n = 47,000); AID 1645860
USP8 block – inhibitors of human USP8 deubiquitinase; P40818; purified USP8, Ub-rhodamine cleavage fluorescence, 30 min; inhibition, % at 20 µM; actives 4.2% (n = 47,000); AID 1645853
Target sequence (P40818 whole entry, looked up): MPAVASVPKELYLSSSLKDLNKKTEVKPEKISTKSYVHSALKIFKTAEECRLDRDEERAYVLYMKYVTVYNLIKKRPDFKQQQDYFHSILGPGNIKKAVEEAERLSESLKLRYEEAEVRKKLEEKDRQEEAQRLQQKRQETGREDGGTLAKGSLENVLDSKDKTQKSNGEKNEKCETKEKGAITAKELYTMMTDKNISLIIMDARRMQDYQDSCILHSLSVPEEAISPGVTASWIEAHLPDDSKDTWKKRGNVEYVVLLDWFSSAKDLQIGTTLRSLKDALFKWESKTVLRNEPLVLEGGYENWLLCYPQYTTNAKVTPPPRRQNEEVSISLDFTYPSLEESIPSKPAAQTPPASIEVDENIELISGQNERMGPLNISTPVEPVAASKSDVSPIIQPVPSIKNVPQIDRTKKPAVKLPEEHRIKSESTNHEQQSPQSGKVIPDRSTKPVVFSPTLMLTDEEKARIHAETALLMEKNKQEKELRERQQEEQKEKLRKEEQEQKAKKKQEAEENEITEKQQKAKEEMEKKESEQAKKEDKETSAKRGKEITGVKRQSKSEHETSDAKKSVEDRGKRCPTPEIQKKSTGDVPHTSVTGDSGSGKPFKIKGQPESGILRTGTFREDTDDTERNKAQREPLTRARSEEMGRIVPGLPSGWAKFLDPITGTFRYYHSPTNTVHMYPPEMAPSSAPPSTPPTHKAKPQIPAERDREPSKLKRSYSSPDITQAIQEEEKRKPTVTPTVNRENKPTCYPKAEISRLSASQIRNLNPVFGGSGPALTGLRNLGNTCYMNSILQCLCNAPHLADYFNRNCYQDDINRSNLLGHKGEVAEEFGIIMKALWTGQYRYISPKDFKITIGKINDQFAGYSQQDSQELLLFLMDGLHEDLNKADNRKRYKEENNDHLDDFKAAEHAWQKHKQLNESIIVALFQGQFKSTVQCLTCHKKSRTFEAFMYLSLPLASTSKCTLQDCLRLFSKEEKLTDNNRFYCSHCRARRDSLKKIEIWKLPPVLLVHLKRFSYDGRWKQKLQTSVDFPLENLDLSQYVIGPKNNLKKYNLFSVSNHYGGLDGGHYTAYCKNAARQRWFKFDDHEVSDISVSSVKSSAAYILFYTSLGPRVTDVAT
* hit, by the source's call; i = inactive; . = no result given. In the library only some 12% were active in any assay of this set; here they are far more common. Rule as the data show it: active = inhibition above about 30%; inactive = the rest.

SMILES	USP17 block	USP30 inh	USP8 block
COc1ccc([N+](=O)[O-])cc1C1N(c2ccccc2)CCN1c1ccccc1	31*	3	-16
O=C(NCc1cccc(Cl)c1)c1nc(CS(=O)(=O)c2ccccc2)no1	.	-19	-7
O=C(CSc1nnnn1-c1ccccc1)N1CCN(c2ccccc2)CC1	13	15	-5
Cc1ccc(C)c(CN2C(=O)c3ccccc3S(=O)c3ccc(C(=O)NCCc4ccccc4)cc32)c1 (stereo unspecified)	9	38*	19
O=C(NCc1cccc(Cl)c1)c1csc(C(=O)NC2CC2)n1	-15	4	-9
CN1CC[C@@H]2Oc3ccccc3S(=O)(=O)N(Cc3cccnc3)[C@H]2CC1	-5	-8	-19
Cc1c(CCC(=O)N2CC[C@@]3(O)CCCC[C@H]3C2)c(=O)oc2c(C)c(O)ccc12	10	.	-8
N#Cc1ccc(Cl)cc1NC(=O)COc1cccnc1[N+](=O)[O-]	50*	31*	-63
O=C(Nc1cnn(-c2ncncc2N2CCCCC2)c1)c1cccc(F)c1	-3	-1	-32
Cc1cccc(C(=O)Nc2cc3c4c(c2)CC(=O)N4CCC3)c1	-5	-22	39*
O=C(O)/C=C/C(=O)Nc1cccc(SC(C(=O)Nc2ccccn2)c2ccccc2)c1 (stereo unspecified)	-8	-24	24
O=C(CCn1c(=O)c2ccccc2n(Cc2ccc([N+](=O)[O-])cc2)c1=O)NCc1ccco1	6	1	-19
Cc1ccc(Cl)cc1NC(=O)Cn1c(=O)n(CCC(=O)NCc2ccco2)c(=O)c2ccccc21	15	32*	64*
Cc1cc(N2CCn3c(nc4ccccc43)C2)ccc1NS(C)(=O)=O	-19	-115	-14
Cc1ccc(C)c(NC(=O)CCc2c(C)nn(-c3cc(N(C)C)ncn3)c2C)c1	17	31*	-32
O=C(NC1CC1)C1c2ccccc2C(=O)N(C2CCCC2)C12CCCCC2 (stereo unspecified)	-3	-10	-2
O=C(Nc1cc(S(=O)(=O)N2CCOCC2)ccc1Cl)c1cc2c(s1)CCCC2	4	-1	0
COc1ccc2nc(-c3cccc(NC(=O)C4CCCC4)c3)cn2n1	29	2	-1
CN1CCCC12CCCN(C(=O)c1ccc(Cl)cc1)C2 (stereo unspecified)	-4	-3	-51
NC(=O)C1CCN(c2nc3ccc(-c4ccccc4)nc3s2)CC1	5	-35	-8
Cc1noc(-c2ccc(SCC(=O)Nc3cccc(F)c3)nc2)n1	-75	-84	-13
O=C(Nc1ccccc1Br)N1CCN(c2cc(-c3cccnc3)[nH]n2)CC1	-16	1	-8
O=C(Nc1cc(F)ccc1F)c1cc(C2CC2)n2nccc2n1	1	-18	-8
CN(C)[C@@H]1[C@@H](O)[C@H](Oc2ccccc2)C[C@H]1NC(=O)c1cnco1	-9	-7	0
CCC(=O)N1c2ccccc2NC2=C(C(=O)CC(c3ccco3)C2)C1c1ccc(OC)c(OC)c1 (stereo unspecified)	0	-15	0
SMILES	USP17 block	USP30 inh	USP8 block
O=C(Nc1cccc(OC(=O)c2ccc(Cl)cc2)c1)c1ccc(Cl)cc1	63*	-3	18
COc1cccc(NC(=O)CCC(=O)Nc2ccc3nc(N4CCN(C)CC4)cc(C)c3c2)c1	-5	0	5
Cc1cnc(N2CCC3(CCN(C(=O)c4cccnc4)CC3)C2)nc1	1	12	-36
O=C(CCN=C1NS(=O)(=O)c2ccccc21)Nc1cccc(C(F)(F)F)c1	8	12	1
Nc1nc(/C=C/c2ccc(Br)cc2)nc(-c2ccccc2O)n1	23	15	11
CCOc1ccccc1NC(=O)Cn1c(=O)n(CCCCC(=O)NCc2ccccc2OC)c(=O)c2ccccc21	2	-2	2
CC1CCCCN1c1ncnc2c1oc1nc3c(cc12)COC(C)(C)C3 (stereo unspecified)	1	.	-3
CC(C)Cn1c(=O)c2ccccc2n2c(CCC(=O)NCC3CCCO3)nnc12 (stereo unspecified)	10	35*	11
O=C(Nc1ccc2c(c1)OCCO2)c1cnc(N2CCOCC2)nc1	-9	-7	-4
Cn1c(NC(=O)c2ccco2)c(-c2cccs2)c(=O)c2ccccc21	10	-185	34*
COc1ccc2[nH]cc(CCNC(=O)Cc3csc(-c4ccc(OC)c(OC)c4)n3)c2c1	15	12	10
Cn1cc(S(=O)(=O)N2CCCCCC2)cc1C(=O)Nc1ccc(F)cc1	50*	15	11
Cc1ccc(NC(=O)c2nnn(CC(=O)Nc3cccc(C)c3C)c2N)cc1C	27	38*	72*
Cc1c(C)n(C)c2ccc(C(=O)NC3CCN(Cc4ccccc4)CC3)cc12	0	-33	-50
O=C1NC2(CCN(S(=O)(=O)c3ccc(F)c(Cl)c3)CC2)Nc2ccccc21	50*	-2	4
N[C@@H](Cc1ccccc1)C(=O)N1CCC2(CC1)CN(C(=O)c1ccc(Cl)cc1)CCO2	46*	68*	-271
CC(CCc1ccccc1)NC(=O)COc1ccc(Cl)c(Cl)c1 (stereo unspecified)	25	27	17
CCn1cc(-c2cc(C(=O)N3CCCC3c3ccc4c(c3)OCCCO4)no2)cn1 (stereo unspecified)	-1	-29	7
Nc1c(-c2ccc(Cl)cc2)cnc2nc(N3CCOCC3)nn12	3	1	2
CCCCCC(=O)N1c2ccccc2NC2=C(C(=O)CC(c3ccc(C(C)(C)C)cc3)C2)C1c1ccncc1 (stereo unspecified)	74*	25	2
CCc1nc(SCC(=O)Nc2cc(Cl)ccc2C)c2oc3ccccc3c2n1	54*	68*	26
CO/C1=C\C(C)=C/[C@@H](C)[C@@H](O)[C@@H](C)C/C(C)=C/C=C/[C@H](OC)[C@@H]([C@@H](C)[C@@H](O)[C@H](C)[C@@]2(O)C[C@@H](OC(=O)/C=C/C(N)=O)[C@H](C)[C@@H](C(C)C)O2)OC1=O	56*	-2	3
Cc1cccc(NC(=O)Cn2c(=O)n(Cc3ccncc3)c(=O)c3ncccc32)c1	-1	-9	-10
CN(CCCNC(=O)c1cccc2c1SCCC2=O)c1ccccc1	54*	0	40*
COc1ccc(Cn2nnc(-c3ccc(C(C)C)cc3)n2)cc1	5	.	9
SMILES	USP17 block	USP30 inh	USP8 block
Cc1ccccc1C(=O)Nc1c(-c2ccc3c(c2)OCO3)c(=O)c2ccccc2n1C	-2	-5	4
O=c1[nH]c2c(-c3ccncc3)nsc2c(=O)n1Cc1ccccc1	-11	-1	0
CC(=O)NC(Cc1ccccc1)c1nc2ccccc2n1Cc1ccccc1F (stereo unspecified)	-2	4	0
COc1ccc(COC(=O)NC2CCN(S(=O)(=O)c3ccc(OC)cc3)CC2)cc1	-41	-62	-12
Cc1nn(-c2ccccc2)c2sc(C(=O)Nc3ccc(Br)c4cccnc34)cc12	1	-1	-4
Cc1noc(C)c1CC(=O)N1CCCC(c2ccc3cn[nH]c3n2)C1 (stereo unspecified)	-7	-7	-65
Cc1cccc(NC(=O)c2cc3ccccc3c(=O)s2)c1	69*	.	33*
COc1ccc(Cl)cc1N(CC(=O)N1CCN(Cc2ccccc2)CC1)S(=O)(=O)c1ccccc1	-2	11	-10
